Assay outcomes from PubChem BioAssay.
Sampled rows, rich in hits. Any-hit rate of the full collection: about 2.8%.
PI5P4Ka inh – qHTS for Inhibitors of phosphatidylinositol 5-phosphate 4-kinase (PI5P4K) | max response, % | PI5P4Kalpha enzyme, ADP-Glo luminescence, 60 min; hits give low values | Phosphatidylinositol 5-phosphate 4-kinase type-2 alpha (Homo sapiens), P48426 | 330,000 tested, 1.2% active | AID 652105, 2013; active means max response of -50% or lower; inconclusive means between -30% and -50%; inactive means -30% or higher; further: value at the top dose of about 77 µM; on the % scale 0 is the no-effect control and ±100 the full control effect
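Controls without substrate or without enzyme flank wells where PI5P4Kalpha converts substrate using 5 microM ATP (final). Incubation lasts 60 minutes at room temperature; ADP formed is read by ADP-Glo luminescence.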
Pol eta inh – qHTS for Inhibitors of Polymerase Eta; recombinant Pol eta, fluorescent DNA replication assay; Potency, µM (highest dose often 114 µM), inactives show at the highest dose activity change, negative = inhibition, usual class: inhibitors; 390,000 tested, 1.2% active; AID 588591, 2011; further: potency means the concentration at half of the fitted maximal effect; on the % scale 0 is the no-effect control and ±100 the full control effect
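Pol eta (10 nM) was preincubated with compounds for 15 min at room temperature, after which fluorescent replication substrate (50 nM final) was added to start the reaction. Fluorescence was read kinetically at 0 and 10 min.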
Pol kappa inh – qHTS for Inhibitors of Polymerase Kappa; purified Pol kappa, fluorescent DNA synthesis assay, 10 min; Potency, µM (doses to about 107 µM), for inactives: at the top dose activity, negative = inhibition, actives largely listed as inhibitors; 400,000 tested, 0.53% active; AID 588579, 2011; further: potency means the concentration at half of the fitted maximal effect; on the % scale 0 is the no-effect control and ±100 the full control effect
Target sequence (Q9UBT6 whole entry, looked up): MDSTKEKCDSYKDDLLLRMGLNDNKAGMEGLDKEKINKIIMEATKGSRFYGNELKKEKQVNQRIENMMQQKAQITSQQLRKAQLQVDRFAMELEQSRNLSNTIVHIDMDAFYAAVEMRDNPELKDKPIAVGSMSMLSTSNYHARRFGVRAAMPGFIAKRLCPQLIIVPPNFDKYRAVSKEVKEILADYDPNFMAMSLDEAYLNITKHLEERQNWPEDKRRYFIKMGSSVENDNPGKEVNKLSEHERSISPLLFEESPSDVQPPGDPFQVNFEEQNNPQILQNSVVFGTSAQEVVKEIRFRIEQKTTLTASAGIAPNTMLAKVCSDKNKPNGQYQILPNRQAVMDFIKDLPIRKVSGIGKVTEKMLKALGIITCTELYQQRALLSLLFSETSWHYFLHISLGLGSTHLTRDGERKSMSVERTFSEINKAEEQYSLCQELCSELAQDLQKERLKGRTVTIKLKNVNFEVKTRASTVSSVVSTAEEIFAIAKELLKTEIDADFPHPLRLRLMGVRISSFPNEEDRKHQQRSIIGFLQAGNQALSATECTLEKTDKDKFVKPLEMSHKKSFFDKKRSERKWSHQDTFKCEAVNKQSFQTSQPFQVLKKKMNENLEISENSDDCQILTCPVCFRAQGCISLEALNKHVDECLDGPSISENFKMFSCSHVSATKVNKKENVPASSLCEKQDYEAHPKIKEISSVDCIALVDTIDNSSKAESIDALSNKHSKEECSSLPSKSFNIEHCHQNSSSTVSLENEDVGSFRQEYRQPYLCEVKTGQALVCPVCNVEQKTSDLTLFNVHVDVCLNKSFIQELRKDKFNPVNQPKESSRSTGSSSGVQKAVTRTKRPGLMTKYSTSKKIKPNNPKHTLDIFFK
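Fluorescent qHTS in 1536-well format: enzyme (10 nM) and compound sat 15 min at room temperature before 50 nM substrate (final) was added. Signal taken at 0 and 10 min; no-enzyme buffer wells were negative controls.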
WRN helicase inh – qHTS for Inhibitors of WRN Helicase; Bifunctional 3'-5' exonuclease/ATP-dependent helicase WRN (Homo sapiens), Q14191; WRN helicase unwinding, fluorescent forked duplex, kinetic; Potency, µM (top dose mostly 114 µM), inactives show at the top dose activity change, negative = inhibition, actives largely listed as inhibitors; 360,000 tested, 0.46% active; further: potency means the concentration at half of the fitted maximal effect; on the % scale 0 is the no-effect control and ±100 the full control effect; nearly all actives have a fitted effect of over 55% in size
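WRN at 20 nM final was preincubated with compound for 15 min at room temperature; reaction started with 100 nM forked duplex oligonucleotide carrying fluorophore and quencher plus 2 mM ATP (final). Unwinding followed kinetically by red fluorescence (ex 525/em 598 nm).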
Pol beta inh – qHTS Assay for Inhibitors of DNA Polymerase Beta; 340,000 tested, 1.3% active; Potency, µM (series often up to 114 µM), inactives show at the highest dose activity change, negative = inhibition, hits mostly inhibitors; Pol beta primer extension/strand displacement, fluorescence kinetic; AID 485314, 2010; further: potency means the concentration at half of the fitted maximal effect; on the % scale 0 is the no-effect control and ±100 the full control effect
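Homogeneous kinetic assay of primer extension and strand displacement by 10 nM Pol beta, preincubated 15 min at room temperature with compound before 50 nM substrate (final) was added. Read at 0 and 10 min; four-parameter Hill fit.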
POLI inh – qHTS for Inhibitors of Polymerase Iota | AID 588590, 2011 | Pol iota fluorescent replication assay, 10 min | 390,000 tested, 1% active | Potency, µM (highest dose often 115 µM), for the others: top-dose activity, negative = inhibition, hits mostly inhibitors | DNA polymerase iota (Homo sapiens), Q9UNA4; further: potency means the concentration at half of the fitted maximal effect
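Fluorescent replication assay read twice, at 0 min and 10 min after adding 50 nM (final) substrate. Enzyme (10 nM) and compounds were first incubated 15 min at room temperature; enzyme-free buffer wells were negative controls.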
* = called active by the depositor; u = inconclusive; x = no result given; ! = a repeat was not active; [ ] = another dose, or the depositor's remark. Unless noted, the call rests on the fitted dose curve; in most records, active means well fitted curve in the direction sought with a large enough effect; inconclusive means small, poorly fitted or top-dose-only effect, or another doubt; inactive means no such curve, though single readings can be large; an effect the other way counts as inactive or inconclusive.

SMILES	PI5P4Ka inh	Pol eta inh	Pol kappa inh	WRN helicase inh	Pol beta inh	POLI inh
COc1cccc(C2CC(=O)Nc3c2c(=O)n(C)c2nc4ccccc4n32)c1OC (stereo not drawn)	x	-6%	-7%	x	30%	2%
Cc1cccc(NC(=O)CSc2nc(-c3cccs3)nc3cc(=O)[nH]n23)c1	x	-8%	-31%	x	u	u
O=Cc1cn(CC(=O)N2CCCc3ccccc32)c2ccccc12	-69*	-9%	0%	u	0%	-11%
Cc1cc(/C=N/NC(=O)C(O)(c2ccccc2)c2ccccc2)c(C)n1-c1ccc(C(=O)O)cc1	-16	79µM*	-22%	1%[11.6 µM]	u	u
Cc1ccnc(NS(=O)(=O)c2ccc(N3C(=O)c4c(Cl)c(Cl)c(Cl)c(Cl)c4C3=O)cc2)n1	-29	79µM*	-12%	-6%[11.6 µM]	1%	92%
COCCNC(=O)C1C(=O)Nc2ccccc2C(=O)N1Cc1ccccc1 (stereo not drawn)	-1	x	x	3%	x	x
COc1cccc2cc(C(=O)C3=C(O)C(=O)N(CCN4CCOCC4)C3c3ccc(Cl)cc3)oc12 (stereo not drawn)	-2	u	1%	-3%	39%	41%
Cc1cc(OCC(=O)OCC(=O)NC2CCCCC2C)ccc1Cl (stereo not drawn)	-2	-10%	-13%	6%	x	51%
C[c-]1[c-](C)[c-](C)[c-](C)[c-]1C.[Fe].c1cc2nccc(N3CCCC3)[c-]2c1 (stereo not drawn)	u	20µM*!	u	-19%	4.5µM*!	10µM*!
O=C(Nc1cccc([N+](=O)[O-])c1)c1cccc(C(=O)Nc2cccc([N+](=O)[O-])c2)c1	2	2%	-9%	3%	1.1µM*	-14%
CCN1/C(=C/c2ccc3cc(C)ccc3[n+]2CC)Sc2cc(C)ccc21	-19	u	-18%	50µM*	u	u
O=C(NNC(=O)c1ccc(-c2ccccc2)cc1)c1ccccc1	-11	u	-36%	-6%[11.6 µM]	-5%[57.1 µM]	79µM*
Nc1ccc2oc(=O)ccc2c1I	x	x	13%[60.1 µM]	x	x	x
CC[C@]12c3[nH]c4cc(-c5ccco5)ccc4c3CCN1C(=O)[C@@H](CC(=O)NCc1ccco1)C[C@@H]2C(=O)N1CCN(C(=O)c2ccco2)CC1	-3	-9%	-12%	-3%[11.6 µM]	x	50µM*
Cc1ccccc1NC(=O)Cn1nnc(S(=O)(=O)c2ccc(C(C)(C)C)cc2)c1N	-11	1%	-32%	-12%[11.6 µM]	32µM*	u
CCOC(=O)NC(=O)CSc1nc2ccccc2[nH]1	2	-9%	5%	10%	50µM*	27%
CCCC(=O)Nc1sc(C)c(C)c1C#N	2	-19%	4%	-7%	-11%	78%
CS(=O)(=O)c1ccc(C(=O)OCC(=O)Nc2cc(C(F)(F)F)ccc2Cl)cc1[N+](=O)[O-]	x	x	-25%	x	x	-13%
O=C(Oc1coc(CSc2nnc(NC(=O)C3CC3)s2)cc1=O)c1c(F)cccc1F	-23	u	-43%	-17%	20µM*	u
CC(C)(C)C(=O)OCOP(=O)(OCOC(=O)C(C)(C)C)C(C)(Oc1ccc(O)cc1)P(=O)(OCOC(=O)C(C)(C)C)OCOC(=O)C(C)(C)C	x	x	35µM*	x	x	x
COc1ccc(-c2cc(=O)oc3cc(OC(C)C(=O)NC(Cc4c[nH]c5ccc(O)cc45)C(=O)O)ccc23)cc1 (stereo not drawn)	11	3%	-12%	-13%	5%	-10%
Cc1ccc(NC(=O)CN2C(=O)S/C(=C\c3cc(C)n(-c4ccc(C(=O)O)cc4)c3C)C2=O)cc1	u	79µM*	-5%	-10%	79µM*	u
CCOc1ccccc1NC(=O)C1CCCN(c2ncnc3onc(-c4ccc(F)cc4)c23)C1 (stereo not drawn)	x	-17%	-4%	x	13%	8%
O=C(Nc1cc(Cl)cc(Cl)c1)c1coc(=O)c(Br)c1	-23	u	79µM*	u	28µM*	28µM*
CC(/C=C1\SC(=S)N(NS(=O)(=O)c2ccccc2)C1=O)=C\c1ccccc1	u	79µM*	-5%	-1%[11.6 µM]	-38%	u
SMILES	PI5P4Ka inh	Pol eta inh	Pol kappa inh	WRN helicase inh	Pol beta inh	POLI inh
O=C(NCCN1C(=O)S/C(=C/c2cccnc2)C1=O)C1=NN(c2ccccc2)C(=O)CC1	-9	-25%	-14%	-3%	x	-30%
COc1ccccc1Oc1ccc2c(c1)C(=O)N(c1ccccc1)C2=O	5	-11%	-2%	-5%	-12%	-11%
CCC(=O)N(c1nnc(SCC(=O)Nc2sccc2C(N)=O)s1)C1CC1	u	-8%	x	-7%	x	x
O=C(NC(=S)Nc1cc([N+](=O)[O-])ccc1O)c1ccc2c(c1)OCO2	-25	1%	-17%	-17%	45µM*	7%
COc1cc(/C=N/Nc2ccccc2)ccc1OC(=O)c1cccs1	5	-10%	-5%	-6%[57.1 µM]	3%	3%
CCN1CCN(c2nc(Nc3ccc(NC(C)=O)cc3)nc(Nc3ccc(NC(C)=O)cc3)n2)CC1	0	u	u	25µM*	u	u
Cc1ccc(NS(=O)(=O)c2ccc(/C=C/C(=O)O)cc2)cc1Cl	-10	-16%	-18%	-19%	-7%	104%
Cc1ccc(-c2ccc(CN3C(C)C(=O)N(Cc4cn(Cc5ccco5)nn4)CCS3(=O)=O)cc2)cc1 (stereo not drawn)	-1	-14%	x	-9%	x	x
Cn1c(=O)[nH]c(Nc2ccc(F)cc2)c([N+](=O)[O-])c1=O	-60*	-15%	-6%	-6%	37%	15%
C=CCn1c(SCc2ccc(Br)cc2F)nc2cc(C(=O)O)ccc2c1=O	-61*	1%	-2%	-9%	-15%	u
O=C1/C(=C/c2ccc(Br)cc2)Oc2cc(O)ccc21	-24	-24%	-3%	7%	14µM*	39%
O=C(COc1ccc(Cl)cc1)Nc1ccc2nc(SCC(=O)N3CCOCC3)sc2c1	x	-13%	-2%	x	-2%	7%
COc1cc(/C=N/n2c(-c3n[nH]c4c3CCC4)n[nH]c2=S)cc(OC)c1O	u	-9%	5%	-12%	8%	42%
O=C(NN1C(=O)/C(=C/c2cccc(O)c2)SC1=S)c1ccccc1O	-18	u	-16%	-3%[11.6 µM]	0%	u
O=c1c2cc(C(F)(F)F)ccc2sn1-c1ccccc1	-102*	-17%	x	-1%	x	x
CCCN(CC(=O)Nc1ccccc1OC)C(=O)c1ccc2[nH]c3c(c2c1)CC(C)CC3 (stereo not drawn)	5	-26%	-19%	-4%	x	-4%
CC(=O)c1cccc(S(=O)(=O)N2CCC(C(=O)OC3CCOC3=O)CC2)c1 (stereo not drawn)	-22	45µM*	-23%	-19%	x	u
O=C(C[C@@H]1C/C=C\CC[C@H](Cc2ccc(F)cc2)C(=O)OC[C@@H]2CCCN2C1=O)N[C@H](CO)Cc1ccccc1	6	-16%	-12%	-9%	x	10%
O=C(Nc1ccc(S(=O)(=O)Nc2nccs2)cc1)c1cc(-c2ccccc2)nc2ccccc12	-25	89µM*	-18%	-8%[11.6 µM]	-5%	66%
CCOC(=O)CSC1=NC(=O)/C(=C/c2ccc(Br)cc2)S1	-55*	-6%	3%	-28%	6%	-8%
